PMC7826789 (International Journal of Molecular Sciences, 2021)

Test system: STK35
Details: Compound Concentration (nM):1000
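Further: KINOMEscan scanMAX binding as percent activity remaining versus control; lower means stronger binding.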

Structure (SMILES) | Percent Control
CN(C)c1cc2c(Nc3ccc4c(cnn4Cc4ccccc4)c3)ncnc2cn1 [GW282974X] | 100%
Cl.O=S1CCN(Cc2ccc(-c3ccc4ncnc(Nc5ccc(OCc6ccccc6)c(F)c5)c4c3)o2)CC1 [GW576924A] | 100%
CCc1ccc(Oc2nccc(-c3c(-c4ccc(F)cc4)ncn3C3CCNCC3)n2)cc1 [SB-242719] | 100%
Nc1ncnc2occ(-c3ccc(NC(=O)Nc4cc(C(F)(F)F)ccc4F)cc3)c12 [GW770249X] | 95%
Cl.O=C(O[C@H]1CN[C@H](C#Cc2cc3ncnc(Nc4ccc5c(cnn5Cc5ccccc5)c4)c3s2)C1)N1CCOCC1 [GSK200398A] | 99%
Cl.c1ccc(Cc2nc3ccc(Nc4ncnc5ccccc45)cc3[nH]2)cc1 [GR269666A] | 100%
COc1ccc2c(-c3ccnc(Nc4cccc(OC(F)(F)F)c4)n3)cnn2n1 [GW810372X] | 100%
COc1cccc(-c2c[nH]c3c(N/N=C/c4ccncc4)ncnc23)c1 [GW814408X] | 100%
CCn1c(-c2nonc2N)nc2c(C#CC(C)(C)O)nc(OCCNC)cc21.Cl [GSK949675] | 100%
NS(=O)(=O)c1ccc(Nc2ncc(-c3ccccc3)o2)cc1 [GW572399X] | 100%
COc1ccc(COc2ccc(Cc3cnc(N)nc3N)cc2OC)cc1 [GW632580X] | 100%
CC(C)COC(=O)c1ccc2c(c1)/C(=C/Nc1ccc(S(N)(=O)=O)cc1)C(=O)N2 [GW416981X] | 100%
Cl.O=C(Nc1ccc(Oc2ccc3[nH]c(NC(=O)c4ccccc4)nc3c2)cc1)Nc1cc(C(F)(F)F)ccc1F [GW709042A] | 95%
COc1cccc(-n2ncc3c(N/N=C/c4ccncc4)ncnc32)c1 [GW784752X] | 100%
NS(=O)(=O)c1ccc(N/N=C2\C(=O)Nc3ccc(Cl)cc32)cc1 [GW280670X] | 100%
O=C(Nc1n[nH]c2nc(-c3ccc(O)cc3)c(Br)cc12)C1CC1 [SB-725317] | 100%
CC1=C(C(=O)Nc2ccc3[nH]ncc3c2)C(c2ccc3ccccc3c2)CC(=O)N1 (stereo not drawn) [GSK270822A] | 99%
Cc1cc(O)cc(C)c1/C=C/c1cncc(C(N)=O)c1 [GW435821X] | 69%
NS(=O)(=O)c1ccc(N/N=C2\C(=O)Nc3ccc(C(=O)NCc4ccncc4)cc32)cc1 [GW300657X] | 93%
C/C(Nc1ccc(S(N)(=O)=O)cc1)=C1/C(=O)Nc2ccccc21 [GW335962X] | 95%
CC1=C(C(=O)Nc2ccc3[nH]ncc3c2)C(c2ccc(Cl)c(Cl)c2)CC(=O)N1 (stereo not drawn) [GSK299115A] | 84%
CCS(=O)(=O)c1ccc(OC)c(Nc2ncc(-c3cccc(F)c3)o2)c1 [GW621970X] | 100%
COc1ccccc1-c1cc(/C=C2\C(=O)Nc3ncc(Br)cc32)cc(Br)c1O [GW442130X] | 100%
NS(=O)(=O)c1ccc(N/N=C2\C(=O)Nc3ccc(C(=O)NCCc4c[nH]cn4)cc32)cc1 [GW300660X] | 100%
O=C1Nc2ccc(C(=O)c3ccco3)cc2C1=Cc1cc(Cl)c(O)c(Cl)c1 [GW406108X] | 100%
COc1cc(C)c(N(C)C(=O)CN(C)C)cc1Nc1nc(Nc2cccc(F)c2C(N)=O)c2cc[nH]c2n1 [GSK2219385] | 98%
NS(=O)(=O)c1ccc(N/N=C2\C(=O)Nc3ccc(-c4cnco4)cc32)cc1 [GW276655] | 99%
COc1ccc2[nH]c3c4[nH]c5ccc(OC)cc5c4c4c(c3c2c1)C(=O)NC4=O [GW296115X] | 80%
COc1cc2ncnc(Nc3ccc4c(cnn4Cc4ccccc4)c3)c2cc1OC.Cl [GW282449A] | 100%

Test system: STK36
Details: Compound Concentration (nM):1000

Structure (SMILES) | Percent Control
COc1cc(C=NNc2ncnc3c2cnn3-c2ccccc2)ccc1O [GW513184X] | 82%
CCS(=O)(=O)c1ccc(OC)c(Nc2ncc(-c3cccc(OC)c3)o2)c1 [GW580509X] | 100%
Cl.O=C(Nc1ccc(Oc2ccc3[nH]c(NC(=O)c4ccco4)nc3c2)cc1)Nc1cc(C(F)(F)F)ccc1F [GW683134A] | 100%
CN1CCN(C(=O)c2ccc(NC(=O)Nc3ccc(N(C)c4ccnc(Nc5ccc(CS(C)(=O)=O)cc5)n4)cc3)cc2)CC1.Cl [GW830263A] | 37%
COc1cc(N2CCN(C(C)C)CC2)ccc1Nc1nc(Nc2ccc(F)cc2C(=O)NC[C@@H](O)CO)c2cc[nH]c2n1 [GSK1392956A] | 100%
C[C@@H](Oc1cc(-n2cnc3ccc(OC4CCN(C)CC4)cc32)sc1C(N)=O)c1ccccc1Cl [GSK579289A] | 76%
COc1ccc2cc(-c3c(-c4ccncc4)nc(-c4ccc(S(C)(=O)=O)cc4C)n3C)ccc2c1 [SB-633825] | 82%
COC(=O)Nc1nc2ccc(Oc3ccc(NC(=O)Nc4cc(C(F)(F)F)ccc4F)cc3)cc2s1.Cl [GW693917A] | 100%
CN(C)CCNC(=O)Nc1ccc(N(C)c2ccnc(Nc3ccc(CS(C)(=O)=O)cc3)n2)cc1.Cl [GW830900A] | 70%
COc1cc(/C=N/Nc2ncnc3[nH]ncc23)ccc1O [GW578748X] | 57%
COc1cc2ncn(-c3cc(O[C@H](C)c4ccccc4Cl)c(C(N)=O)s3)c2cc1OC [GSK237701A] | 98%
CN(C)c1cc2c(Nc3ccc4c(cnn4Cc4ccccc4)c3)ncnc2cn1 [GW282974X] | 100%
Cl.O=S1CCN(Cc2ccc(-c3ccc4ncnc(Nc5ccc(OCc6ccccc6)c(F)c5)c4c3)o2)CC1 [GW576924A] | 100%
CCc1ccc(Oc2nccc(-c3c(-c4ccc(F)cc4)ncn3C3CCNCC3)n2)cc1 [SB-242719] | 82%
Nc1ncnc2occ(-c3ccc(NC(=O)Nc4cc(C(F)(F)F)ccc4F)cc3)c12 [GW770249X] | 100%
Cl.O=C(O[C@H]1CN[C@H](C#Cc2cc3ncnc(Nc4ccc5c(cnn5Cc5ccccc5)c4)c3s2)C1)N1CCOCC1 [GSK200398A] | 100%
Cl.c1ccc(Cc2nc3ccc(Nc4ncnc5ccccc45)cc3[nH]2)cc1 [GR269666A] | 100%
COc1ccc2c(-c3ccnc(Nc4cccc(OC(F)(F)F)c4)n3)cnn2n1 [GW810372X] | 100%
COc1cccc(-c2c[nH]c3c(N/N=C/c4ccncc4)ncnc23)c1 [GW814408X] | 11%
CCn1c(-c2nonc2N)nc2c(C#CC(C)(C)O)nc(OCCNC)cc21.Cl [GSK949675] | 100%

Structure (SMILES) | Percent Control
NS(=O)(=O)c1ccc(Nc2ncc(-c3ccccc3)o2)cc1 [GW572399X] | 100%
COc1ccc(COc2ccc(Cc3cnc(N)nc3N)cc2OC)cc1 [GW632580X] | 74%
CC(C)COC(=O)c1ccc2c(c1)/C(=C/Nc1ccc(S(N)(=O)=O)cc1)C(=O)N2 [GW416981X] | 100%
Cl.O=C(Nc1ccc(Oc2ccc3[nH]c(NC(=O)c4ccccc4)nc3c2)cc1)Nc1cc(C(F)(F)F)ccc1F [GW709042A] | 100%
COc1cccc(-n2ncc3c(N/N=C/c4ccncc4)ncnc32)c1 [GW784752X] | 96%
NS(=O)(=O)c1ccc(N/N=C2\C(=O)Nc3ccc(Cl)cc32)cc1 [GW280670X] | 100%
O=C(Nc1n[nH]c2nc(-c3ccc(O)cc3)c(Br)cc12)C1CC1 [SB-725317] | 100%
CC1=C(C(=O)Nc2ccc3[nH]ncc3c2)C(c2ccc3ccccc3c2)CC(=O)N1 (stereo not drawn) [GSK270822A] | 100%
Cc1cc(O)cc(C)c1/C=C/c1cncc(C(N)=O)c1 [GW435821X] | 100%
NS(=O)(=O)c1ccc(N/N=C2\C(=O)Nc3ccc(C(=O)NCc4ccncc4)cc32)cc1 [GW300657X] | 97%
C/C(Nc1ccc(S(N)(=O)=O)cc1)=C1/C(=O)Nc2ccccc21 [GW335962X] | 98%
CC1=C(C(=O)Nc2ccc3[nH]ncc3c2)C(c2ccc(Cl)c(Cl)c2)CC(=O)N1 (stereo not drawn) [GSK299115A] | 100%
CCS(=O)(=O)c1ccc(OC)c(Nc2ncc(-c3cccc(F)c3)o2)c1 [GW621970X] | 100%
COc1ccccc1-c1cc(/C=C2\C(=O)Nc3ncc(Br)cc32)cc(Br)c1O [GW442130X] | 100%
NS(=O)(=O)c1ccc(N/N=C2\C(=O)Nc3ccc(C(=O)NCCc4c[nH]cn4)cc32)cc1 [GW300660X] | 100%
O=C1Nc2ccc(C(=O)c3ccco3)cc2C1=Cc1cc(Cl)c(O)c(Cl)c1 [GW406108X] | 87%
COc1cc(C)c(N(C)C(=O)CN(C)C)cc1Nc1nc(Nc2cccc(F)c2C(N)=O)c2cc[nH]c2n1 [GSK2219385] | 100%
NS(=O)(=O)c1ccc(N/N=C2\C(=O)Nc3ccc(-c4cnco4)cc32)cc1 [GW276655] | 100%
COc1ccc2[nH]c3c4[nH]c5ccc(OC)cc5c4c4c(c3c2c1)C(=O)NC4=O [GW296115X] | 70%
COc1cc2ncnc(Nc3ccc4c(cnn4Cc4ccccc4)c3)c2cc1OC.Cl [GW282449A] | 100%
